Measured values as given in PubChem BioAssay (NCATS).
Values joined by “and” are separate entries in the source; they are usually repeats but may differ in a detail not shown here. Identical values can stand only once. Inconclusive results are not listed. Active and inactive are the calls of the source. Unless noted, how the calls were made is not given here.

Legend:
[1] = qHTS Assay for Identifying Gametocytocidal Compounds (AID 743244; active means well fitted curve in the direction sought with a large enough effect; an effect the other way counts as inactive or inconclusive; further: potency means the concentration at half of the fitted maximal effect;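 on max response: on the % scale 0 is the no-effect control and ±100 the full control effect; actives lower the fluorescent signal which means gametocytes are killed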); conditions: P. falciparum 3D7 stage III-V gametocytes, alamarBlue, 72 h; max response: stronger effect = lower value
Outline: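 Fluorescence at Ex 525/Em 598 nm, recorded 24 h after alamarBlue addition, reports residual metabolic activity of 3D7 gametocytes (stages III–V) following 72 h compound exposure at 37 °C, 5% CO2.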

[2] = qHTS profiling for inhibitors of Plasmodium falciparum (3D7) proliferation (AID 743322);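 further: infected erythrocytes exposed to compound for 72 h before lysis; 100% = DMSO vehicle wells and 0% = 0.29 µM artemisinin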; conditions: P. falciparum 3D7 proliferation; at 28.7 µM (top of the series)
Outline: (§1)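 Parasite DNA was quantified by SYBR Green I fluorescence (ex 485, em 535 nm) after overnight lysis in saponin/Triton buffer at room temperature. Cultures at 0.3% parasitemia and 2.5% hematocrit were first exposed to compound for 72 h at 37 C; signals were normalised to artemisinin (0.29 uM) and vehicle wells.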

[3] = qHTS profiling for inhibitors of Plasmodium falciparum (DD2) proliferation (AID 743323); conditions: lower = more inhibition; at 28.7 µM (top of the series)
Outline: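 Parasite DNA quantified by SYBR Green fluorescence (ex 485, em 535 nm) after saponin/Triton lysis and overnight dark incubation. Cultures: 0.3% parasitemia, 2.5% hematocrit, 72 h, 37 C; data scaled between DMSO and 0.29 uM artemisinin.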

[4] = qHTS profiling for inhibitors of Plasmodium falciparum (HB3) proliferation (AID 743324; active means well fitted curve in the direction sought with a large enough effect; an effect the other way counts as inactive or inconclusive;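 further: 100% = DMSO vehicle wells and 0% = artemisinin-treated control wells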); conditions: Plasmodium falciparum HB3 blood-stage proliferation; at 28.7 µM (top of the series)
Outline: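 SYBR Green fluorescence (485 ex/535 em) of lysed cultures, incubated overnight at room temperature in the dark, quantifies parasite DNA. Infected erythrocytes at 0.3% parasitemia and 2.5% hematocrit were exposed 72 h; values normalized to DMSO and 0.29 uM artemisinin controls.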

[5] = qHTS profiling of the MIPE4 collection as inhibitors of Plasmodium falciparum (HB3) proliferation (AID 743347);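 further: plate controls were DMSO vehicle wells for no effect and artemisinin wells for full effect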; conditions: P. falciparum HB3 in erythrocytes, SYBR Green DNA, 72 h; at 28.5 µM (top of the series) unless noted
Outline: as §1

[6] = High-throughput drug toxicity screening in the BPDCN cell line Gen2.2 (AID 1224824); conditions: Gen2.2 BPDCN cells; at 45.8 µM (top of the series) unless noted;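 further: cells exposed to compounds for 48 h before reading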
Outline: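 Gen2.2 cells, 500 per well in phenol red-free RPMI with 10% FBS, exposed to compounds 48 h at 37 C, 5% CO2; viability by CellTiter-Glo luminescence. Percent activity scaled to DMSO (100%) and 9.2 uM bortezomib final (0%).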

[7] = High-throughput drug toxicity screening in the BPDCN cell line Cal-1 (AID 1224825); conditions: Cal-1 BPDCN cell viability, qHTS; at 45.8 µM (top of the series) unless noted
Outline: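 CellTiter-Glo luminescence after 48 h compound exposure; percent activity scaled with DMSO as 100% and bortezomib (9.2 uM final) as 0%. Cal-1 cells seeded at 500/well in RPMI, 10% FBS, no phenol red.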

[8] = qHTS profiling of the MIPE4 collection as inhibitors of Plasmodium falciparum (3D7) proliferation (AID 743344);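 further: scaled between DMSO vehicle wells and 0.29 µM artemisinin as full inhibition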; conditions: P. falciparum 3D7 in erythrocytes, SYBR Green DNA fluorescence, 72 h; at 28.5 µM (top of the series) unless noted
Outline: as §1

[9] = qHTS profiling of the MIPE4 collection as inhibitors of Plasmodium falciparum (DD2) proliferation (AID 743345); conditions: P. falciparum Dd2 in erythrocytes, SYBR Green DNA, 72 h; at 28.5 µM (top of the series) unless noted
Outline: as §1

[10] = qHTS profiling of the MIPE4 collection as inhibitors of Plasmodium falciparum (DD2) proliferation (Rep 2) (AID 743346); conditions: P. falciparum Dd2 in erythrocytes, SYBR Green DNA, 72 h; at 28.5 µM (top of the series) unless noted
Outline: as §1

Compound | max response [1] | remaining parasite growth % (stronger effect = lower value) [2] [%] | activity, percent of control [3] [%] | remaining proliferation (% of control), lower = more inhibition [4] [%] | growth, % of control [5] | cell viability, % of control (lower = more cytotoxic) [6] | viability (% of control) [7] | parasite growth, % of DMSO control [8] | parasite growth remaining, % of DMSO control (lower = more inhibition) [9] | parasite growth, % of control (lower = inhibition) [10] | Potency [1]
O=C(NCCS(=O)(=O)c1ccc(C(F)(F)F)cn1)c1ccc(Cl)cc1 | 12.1% (inactive) | 98.8 | 98.7 | 99.7 | 84.8% | 146% | 123% |  |  |  | 
Cc1cccc(C=NNc2cc(N3CCOCC3)nc(OCCc3ccccn3)n2)c1 |  | 3.29 | 8.46 | 1.85 | 4.79% | 60.1% | 63.7% | 5.56% | 15.2% | 11.8% | 
O=C(c1ccc(Nc2nccc(-c3cc4ccccc4s3)n2)cc1)N1CCC(N2CCCC2)CC1 |  | -2.23 | -0.895 | -1.21 | 4.99% | 11.5% | 3.16% | 4.58% | 6.27% | 18.7% | 
CN(C)CC=CC(=O)Nc1cc2c(Nc3ccc(F)c(Cl)c3)ncnc2cc1O[C@H]1CCOC1 |  | -0.281 | 0.518 | 0.188 | 8.85% | 6.25% | 5.7% |  | 7.96% | 9.26% | 0.935 µM (active)
COc1ccc2c(c1)CC[C@@H](CN(C)CC(=O)O)[C@H]2c1ccccc1 | 4.46% (inactive) | 101 | 98.6 |  | 24.2% | 39.9% | 21.4% | 31.6% | 35.4% | 28.4% | 
C1=CCOCc2cc(ccc2OCCN2CCCC2)Nc2nccc(n2)-c2cccc(c2)OCC1 | 17.1% (inactive) |  |  |  | 5.8% | 8.21% | 5.28% | 5.07% | 5.48% | 15.5% | 
COc1ccc(CC2c3cc(OC)c(OC)cc3CC[N+]2(C)CCC(=O)OCCCCCOC(=O)CC[N+]2(C)CCc3cc(OC)c(OC)cc3C2Cc2ccc(OC)c(OC)c2)cc1OC (centres undefined) | 8.81% (inactive) |  |  |  | 85.6% [at 5.51 µM] | 45.2% [at 5.15 µM] | 99% [at 5.15 µM] | 57.8% [at 5.51 µM] | 93.6% [at 5.51 µM] | 58.2% [at 5.51 µM] | 
Cc1ccc(-c2ncn(-c3ccc(Nc4nccc(-c5cccc(N6CCOCC6)c5)n4)cc3)n2)cn1 |  | 3.9 | 4.15 | 5.18 | 8.45% | 5.12% | 3.62% |  |  |  | 11.8 µM (active)
Cc1nc2ccc(CN(C)c3ccc(C(=O)N[C@@H](CCC(=O)O)C(=O)O)s3)cc2c(=O)[nH]1 | 16% (inactive) and -8.64% (inactive) |  |  |  | 424% | 185% | 32.8% | 211% | 106% | 54.1% | 
CN1CC[C@@H](c2c(O)cc(O)c3c(=O)cc(-c4ccccc4Cl)oc23)[C@@H](O)C1 |  | 3.4 | 4.17 | 4.58 | 11.3% | 7.16% | 5.59% | 8.91% | 13.5% | 9.93% | 
Cc1cnc(Nc2ccc(F)cc2Cl)nc1-c1c[nH]c(C(=O)N[C@H](CO)c2cccc(Cl)c2)c1 | -28.2% (inactive) | 7.37 | 17.2 | 6.37 | 11.5% | 4.9% | 1.37% |  | 8.92% |  | 
CN1CCC(CNc2ccc3ncc(-c4cccc(OC(F)(F)F)c4)n3n2)CC1 |  | -1.19 | -0.747 |  | 8.22% | 11.1% | 7.35% | 5.42% | 6.44% | 10.4% | 9.35 µM (active)
CC(C)CC(=O)Nc1n[nH]c2c1CN(C(=O)C1CCN(C)CC1)C2(C)C |  | 9.49 | 13.7 |  | 5.85% | 3.03% | 2.15% | 5.43% | 19.3% | 34.2% | 18.7 µM (active)
Cc1[nH]nc2ccc(-c3cncc(OC[C@@H](N)Cc4ccccc4)c3)cc12 |  | 30.1 | 14.2 | 17.9 | 8.27% | 7.91% | 3.31% | 19.3% | 38% | 20.4% | 
Nc1ccccc1NC(=O)c1ccc(CNC(=O)OCc2cccnc2)cc1 | -2.71% (inactive) | 99.2 | 92.8 |  | 7.7% | 2.59% | 5.69% | 25.3% | 31.3% | 25.4% | 
C1Cc2[nH]nc(-c3nn[nH]n3)c2C1 | 38.3% (inactive) | 48.8 | 98.8 |  | 108% | 194% | 98.5% |  | 93.2% | 178% | 
c1cc(-c2cnn3cc(-c4ccc(OCCN5CCCCC5)cc4)cnc23)ccn1 |  | 6.04 | 13.9 | 12 | 4.45% | 2.64% | 3.8% | 4.66% | 6.66% | 10.1% | 
CN[C@H]1CCc2cc(OC)c(OC)c(OC)c2-c2ccc(OC)c(=O)cc21 | -7.45% (inactive) |  |  |  | 90.6% | 24.2% | 11.6% | 67.4% | 90.5% |  | 
CC(C)c1ccccc1Cc1cc(C(=O)Nc2ccc(S(=O)(=O)c3ccccc3C(C)(C)C)cc2)c(O)c(O)c1O |  | 0.404 | 2.09 | -0.184 | 7.71% | 20.8% | 14.8% | 5.18% | 6.18% | 11.2% | 
Nc1ccccc1NC(=O)c1ccc(CNc2nccc(-c3cccnc3)n2)cc1 |  | -1.31 | 0.67 |  | 2.52% | 12.7% | 5.36% | 5.35% | 7.08% | 7.5% | 11.8 µM (active)
Nc1nccc(Oc2ccc(NC(=O)c3c[nH]cc(-c4ccc(F)cc4)c3=O)cc2F)c1Cl | -5.48% (inactive) | 7.57 | 18.6 | 1.21 | 6.32% | 7.66% | 5.21% |  | 50.4% | 8.39% | 
